Results as given in the supplement of paper PMC6555819.

Columns and labels:
Assay in all cases: PBM binding z-score (relative to random genomic background probes); higher = stronger binding; sequences stand for … in GC…GCGATTGACAGCGTAGAATGAAGG
[1] = tested on: FXR:RXRa (NR concentration 270 nM, RXRa partner concentration 90 nM)
In short: (§1)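 Ligand-free nuclear receptor dimers were applied to custom Agilent 4×180K protein-binding microarrays whose double-stranded probes carried direct-repeat seeds, single-nucleotide variants, half-site ablations and random human genomic background sequences in 34-nt variable regions. Incubation lasted 1 h. Binding z-scores were computed against the random background probes from regression-normalized fluorescence.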

[2] = tested on: LXRa:RXRa (NR concentration 270 nM, RXRa partner concentration 90 nM)
In short: as §1

[3] = tested on: LXRa homodimer (NR concentration 270 nM)
In short: as §1

[4] = tested on: LXRb:RXRa (NR concentration 270 nM, RXRa partner concentration 90 nM)
In short: as §1

[5] = tested on: PPARa:RXRa (NR concentration 270 nM, RXRa partner concentration 90 nM)
In short: as §1

[6] = tested on: PPARg:RXRa (NR concentration 180 nM, RXRa partner concentration 90 nM)
In short: as §1

[7] = tested on: PPARg:RXRa 270nM:90nM, anti-RXR (NR concentration 270 nM, RXRa partner concentration 90 nM)
In short: as §1

[8] = tested on: PPARg:RXRa 30nM:10nM, anti-RXR (NR concentration 30 nM, RXRa partner concentration 10 nM)
In short: as §1

[9] = tested on: PPARg:RXRa 90nM:30nM, anti-RXR (NR concentration 90 nM, RXRa partner concentration 30 nM)
In short: as §1

[10] = tested on: PPARg:RXRa DBDmut IVT, anti-RXR (DBD mutation: RXRa K156A/R161A, NR concentration 270 nM, RXRa partner concentration 90 nM)
In short: as §1

[11] = tested on: PPARg:RXRa IVT, anti-PPARg (NR concentration 270 nM, RXRa partner concentration 90 nM)
In short: as §1

[12] = tested on: PPARg homodimer (NR concentration 180 nM)
In short: as §1

[13] = tested on: PXR homodimer (NR concentration 270 nM)
In short: as §1

[14] = tested on: RARa homodimer (NR concentration 270 nM)
In short: as §1

[15] = tested on: RARb:RXRa (NR concentration 270 nM, RXRa partner concentration 90 nM)
In short: as §1

[16] = tested on: RARa:RXR (NR concentration 270 nM, RXRa partner concentration 90 nM)
In short: as §1

[17] = tested on: PXR:RXRa (NR concentration 270 nM, RXRa partner concentration 90 nM)
In short: as §1

[18] = tested on: LXRb homodimer (NR concentration 270 nM)
In short: as §1

[19] = tested on: PPARg DBDmut:RXRa IVT, anti-PPARg (DBD mutation: PPARg1 K132A/R137A, NR concentration 270 nM, RXRa partner concentration 90 nM)
In short: as §1

[20] = tested on: PPARg DBDmut IVT, anti-PPARg (DBD mutation: PPARg1 K132A/R137A, NR concentration 270 nM)
In short: as §1

Sequence	PBM binding z-score [1]	PBM binding z-score [2]	PBM binding z-score [3]	PBM binding z-score [4]	PBM binding z-score [5]	PBM binding z-score [6]	PBM binding z-score [7]	PBM binding z-score [8]	PBM binding z-score [9]	PBM binding z-score [10]	PBM binding z-score [11]	PBM binding z-score [12]	PBM binding z-score [13]	PBM binding z-score [14]	PBM binding z-score [15]	PBM binding z-score [16]	PBM binding z-score [17]	PBM binding z-score [18]	PBM binding z-score [19]	PBM binding z-score [20]
CTATGTAGGTTAAAGGGGTCATTCAGTTTGAAAG	6.38	5.21	4.18	5.82	6.43	9.57	8.21	7.05	8.61	7.95	7.63	7.13	13	1.99	3.87	–	–	–	–	–
CCGAGTAAGTTACGAGGGGGCATTCAGTGCGAAT	0.776	3.84	0.71	3.69	1.99	-0.0159	1.15	0.0165	0.85	0.778	0.899	0.949	4.68	0.219	1.09	2.13	–	–	–	–
TCGAGTAGGTTATGGGGGCATTCAGGGATGAAGA	1.82	2.24	0.602	4.74	3.71	4.86	4.86	2.99	4.23	3.92	5.17	1.07	1.87	0.33	2.13	2.72	2.72	–	–	–
CTATGTATGTTAAGGGGGTCATTCAGTTTGAAAG	4.79	5	3.54	6.57	5.68	5.43	6.26	3.94	5.84	4.85	5.88	5.05	9.76	3.39	3.74	5.5	5.85	–	–	–
CGGAGTAGGTTACGAGGGGGCATTCAGTGCGAAT	3.18	7.21	1.72	6.48	4.04	4.95	5.18	2.85	4.32	6.26	7.82	1.69	6.07	0.639	2.54	3.15	5.02	–	–	–
CTATGTAGGTTAAGGGGGTCAGTCAGTTTGAAAG	3.26	3.55	1.38	5.26	5.54	8.01	7.42	5.06	7.09	7.45	7.33	3.02	6.85	0.767	3.2	4.15	4.52	–	–	–
CCGAGTAGGTTACGCGGGGGCATTCAGTGCGAAT	3.18	6.77	1.34	6.01	3.32	2.36	3.3	1.11	2.24	4.28	4.82	1.38	7.61	0.0169	2.29	3.67	5.72	–	–	–
CCGAGTAGGTTACGAGGGGGCACTCAGTGCGAAT	2.63	6.57	0.708	5.48	3.35	2.36	3.18	1.09	2.12	4.86	4.51	1.46	3.02	0.931	2.04	2.87	4.32	–	–	–
CTATGTAGGTTAAGTGGGTCATTCAGTTTGAAAG	1.59	2.35	0.645	2.29	4.58	5.98	5.61	2.89	4.9	7.7	7.89	1.59	4.47	0.913	2.15	2.23	2.36	–	–	–
CCTACTGGGCAAAAAAGGTCATTGATGCCGATAA	3.26	4.69	3.15	–	4.85	1.45	2.78	0.775	1.99	0.468	1.62	2.27	1.28	0.909	3.81	4.86	4.27	-0.0939	-0.0172	-0.686
CAAAATAGGTCAAGAGGTCAAAGTCCGCTTCCCG	7.64	6.57	6.23	–	6.57	9.42	8.19	6.55	8.11	7.42	7.83	5.84	2.24	2.71	5.7	7.5	6.31	2.46	2.31	1.62
TCTAGTTCGTCACGGAGGTCACACACGACGGGTA	3.69	3.72	2.25	–	4.1	2.17	3.67	3.62	3.42	1.52	2.15	6.1	2.64	2.71	3.83	5.11	5.15	1.17	0.73	0.867
TTACCAAGGTGAACTGAGGTCGTTGATCCAACTC	3.33	4.31	1.34	–	3.46	2.14	2.3	0.857	1.7	2.89	3.47	1.32	1.94	-0.75	2.43	3.7	6.12	-0.359	0.972	0.996
ATATGTAGGTTACCGGGTCATTCAGTTTGCGCAT	3.18	3.3	1.31	–	5.44	8.51	7.05	4.85	6.88	8.02	8.28	3.3	9.95	0.996	2.76	4.52	4.35	0.869	6.4	4.2
CCCAGTAGGTTACGAGGGGGCATTCAGTGCGAAT	2.52	7.2	1.48	6.4	–	3.75	4.46	1.62	3.59	5.3	5.49	1.71	5.08	0.297	2.2	2.68	4.89	–	–	–
AGAATGAGGTTAGCAAAGATCAGGGAAACGCTTG	0.688	1.07	-0.0125	–	1.79	1.02	0.909	0.0816	0.6	2.18	1.55	-0.323	-0.147	0.53	1.46	0.623	0.442	-0.163	0.688	0.613
